High-throughput results from PubChem BioAssay.
PD-1 reversal = activators reversing PD-1 mediated T-cell inhibition; primary human CD4 T cells, PD-L1 beads, CellTiter-Glo 96 h; activation, % (test concentration not listed); 29,000 tested, under 10 active; call rule not given here
NOMO-1 viab = STK33 inhibitor candidate reducing NOMO-1 cell viability | 37,000 tested, 7.5% active | NOMO-1 AML viability, CellTiter-Glo luminescence, 72 h | inhibition, % (test concentration not listed) | AID 2330; in the data active = inhibition above about 80%; inconclusive = no clear call, values can overlap the other calls
MITF inhib = MITF inhibition; TRPM1 promoter luciferase, luminescence, 24 h; inhibition, % (concentration not given with the values); 37,000 tested, 0.28% active; AID 2240; in the data active = inhibition above about 85%; inconclusive = no clear call, values can overlap the other calls; inactive = below about 68%;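 also: human melanocyte line stably carrying TRPM1 promoter luciferase reporter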
Shh pathway inh = Sonic Hedgehog pathway inhibition | Shh-LIGHT2 Gli-luciferase reporter, 30 h | AID 2313 | 22,000 tested, 2.1% active | inhibition, % (no concentration beside the values);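 active = mean inhibition across valid replicates above about 65%, limit read from the data; inconclusive = mean under the limit, yet half or more replicates past it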;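 also: pathway switched on by Shh-conditioned medium diluted 1 in 25 in low serum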
YB-1 expr inh = YB-1 expression inhibition | U2OS, qRT-PCR YB-1 vs CDIP delta delta Cp, 16 h; active compounds read high; zero = DMSO, each unit about twofold | delta delta Cp (YB-1 minus CDIP) (no concentration beside the values) | 30,000 tested, 0.37% active;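 active = delta delta Cp rounded down to an integer at or above 3, about 3 SD of DMSO wells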;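 also: higher means less YB-1 transcript or more CDIP transcript relative to DMSO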
Hits are given with their value; n = inactive; u = inconclusive; x = no result shown; ! = repeats disagree. A selection: hits, their analogues and other compounds. The true share with any hit is near 7.4%.

SMILES | PD-1 reversal | NOMO-1 viab | MITF inhib | Shh pathway inh | YB-1 expr inh
Cc1cccc(N2C(=O)CC(SCC(=O)Nc3ccccc3)C2=O)c1 (configuration not stated) | x | n | n | x | x
CC(=O)OCCSc1nc(N(C)C)nc(N(C)C)n1 | n | n | n | x | x
Cc1ccc(S(=O)(=O)Nc2ccc3c(c2)CC(=O)N([C@H](C)CO)C[C@H](C)[C@H](CN(C)Cc2ccc(Cl)c(Cl)c2)O3)cc1 | x | 100 | n | x | n
Fc1ccc(N(Cc2nc3ccccc3[nH]2)Cc2nc3ccccc3[nH]2)cc1 | x | 100 | n | x | x
C[C@@H]1CN([C@@H](C)CO)C(=O)c2cccc(NC(=O)Nc3ccc4c(c3)OCO4)c2O[C@H]1CN(C)Cc1ccc(C(=O)Nc2ccccc2N)cc1 | n | 126 | n | x | n
C[C@H]1CN([C@@H](C)CO)C(=O)Cc2cc(NC(=O)c3ccncc3)ccc2O[C@H]1CN(C)Cc1ccc(-c2ccccc2)cc1 | x | 89 | n | n | n
N#Cc1c(C(F)(F)F)cc(-c2cccs2)nc1SCC(=O)Nc1sc2c(c1C#N)CCC2 | n | n | n | x | x
C=C1[C@@H]2CC[C@H]3[C@@]4(C)C(C[C@H](OC(=O)[C@]5(C)O[C@@H]5C)[C@]3(C2)[C@@H]1OC(C)=O)[C@](C)(C(=O)OC)CC[C@H]4OC(C)=O (some centres not stated) | n | 88 | n | n | n
C[C@H](CO)N1C[C@H](C)[C@@H](CN(C)S(=O)(=O)c2ccc(F)cc2)Oc2c(NC(=O)Nc3ccc4c(c3)OCO4)cccc2C1=O | n | n | n | n | n
COc1ccc(S(=O)(=O)N(C)CC(=O)Nc2cccc(C(F)(F)F)c2)cc1 | n | n | n | x | x
C[C@H](CO)N1C[C@H](C)[C@H](CN(C)Cc2ccc(Oc3ccccc3)cc2)Oc2ccc(NS(=O)(=O)c3ccc(F)cc3)cc2CC1=O | n | 126 | n | n | n
Cc1ccc(S(=O)(=O)N(C)C[C@H]2Oc3c(NC(=O)Nc4ccc(C(F)(F)F)cc4)cccc3C(=O)N([C@@H](C)CO)C[C@H]2C)cc1 | n | 119 | n | n | n
C[C@@H]1CN([C@@H](C)CO)C(=O)Cc2cc(NS(C)(=O)=O)ccc2O[C@@H]1CN(C)Cc1ccc(Cl)c(Cl)c1 | n | n | n | n | n
O=[N+]([O-])c1ccc(NCCNC(=S)Nc2ccc(Cl)cc2)nc1 | n | n | n | x | x
CC(C)(C)c1ccc(-c2cc3ccccn3c2)cc1 | n | 104 | n | n | 10
Cc1ccc(S(=O)(=O)Nc2ccc3c(c2)CC(=O)N([C@H](C)CO)C[C@@H](C)[C@H](CN(C)CC2CC2)O3)cc1 | x | n | n | n | n
C=C1C(=O)O[C@H]2CC(C)C3CC[C@@]4(C)O[C@@]34CC12 (some centres not stated) | x | x | x | n | n
C[C@H]1CN([C@@H](C)CO)C(=O)c2cc(NC(=O)CCC(F)(F)F)ccc2O[C@@H]1CN(C)Cc1ccc2c(c1)OCO2 | n | n | n | x | n
O=C(O)COc1ccc(NC(=O)c2ccccc2-c2ccccc2C(=O)O)cc1 | n | n | n | x | x
COc1nnc(-c2ccc(N3CCOCC3)c(NS(=O)(=O)c3ccc(Cl)cc3)c2)c2ccccc12 | n | n | n | x | x
O=C1c2ccccc2C(=O)N1OS(=O)(=O)c1cccc2cccnc12 | n | 127 | n | x | x
C[C@@H]1CN([C@@H](C)CO)C(=O)c2cccc(NC(=O)Nc3ccc4c(c3)OCO4)c2O[C@@H]1CN(C)Cc1ccc(C(=O)Nc2ccccc2N)cc1 | n | 142 | n | x | n
C[C@@H]1CN([C@@H](C)CO)C(=O)c2cccc(NC(=O)Nc3ccc(C(F)(F)F)cc3)c2O[C@H]1CN(C)Cc1ccc(-c2ccccc2)cc1 | n | n | n | n | n
Cc1ccc(S(=O)(=O)Nc2ccc3c(c2)CC(=O)N([C@@H](C)CO)C[C@@H](C)[C@@H](CN(C)Cc2ccc(Oc4ccccc4)cc2)O3)cc1 | n | 115 | n | n | n
C[C@]12CCC3c4ccc(OS(=O)(=O)O)cc4CCC3C1CC[C@H]2O (some centres not stated) | x | n | n | n | n
SMILES | PD-1 reversal | NOMO-1 viab | MITF inhib | Shh pathway inh | YB-1 expr inh
C[C@H](CO)N1C[C@H](C)[C@H](CN(C)S(=O)(=O)c2ccc(Cl)cc2)Oc2c(NC(=O)C3CC3)cccc2C1=O | n | n | n | 98 | n
C[C@H](CO)N1C[C@H](C)[C@H](CN(C)Cc2ccc(C(=O)Nc3ccccc3N)cc2)Oc2ccc(NC(=O)Nc3ccc4c(c3)OCO4)cc2C1=O | x | x | x | x | n
C[C@H](CO)N1C[C@H](C)[C@@H](CN(C)Cc2ccc(Oc3ccccc3)cc2)Oc2c(NC(=O)Nc3ccc(C(F)(F)F)cc3)cccc2C1=O | x | 97 | n | n | n
C[C@H](CO)N1C[C@H](C)[C@H](CN(C)Cc2ccc(Cl)c(Cl)c2)Oc2c(NC(=O)c3ccc(-c4nccs4)cc3)cccc2C1=O | n | 108 | n | n | n
CC(C)(C)c1ccc(OCc2nnc(Sc3ccc([N+](=O)[O-])cn3)n2-c2ccccc2)cc1 | n | 109 | n | x | x
Cc1ccc(N(C(C)C(=O)Nc2cccc(F)c2)S(C)(=O)=O)cc1 (configuration not stated) | n | n | n | x | x
CC1CCC(C(C)C)C(NC(=S)Nc2cccc(F)c2)C1 (configuration not stated) | n | 122 | n | 102 | n
CSC1=N/C(=C\c2ccc(Cl)cc2)C(=O)N1CCc1c[nH]c2ccccc12 | n | 84.9 | n | n | n
Cc1sc2nc3c4ccccc4c(NCC4CCCO4)nn3c(=O)c2c1C (configuration not stated) | n | 87 | n | x | n
Cc1noc(C)c1S(=O)(=O)Nc1ccc2c(c1)C(=O)N([C@@H](C)CO)C[C@@H](C)[C@@H](CN(C)Cc1ccc(C(=O)Nc3ccccc3N)cc1)O2 | n | 108 | n | x | n
Cc1cc(C)c(NC(=O)CSc2nc(O)cc(=O)[nH]2)c(C)c1 | n | n | n | x | x
C[C@@H]1CN([C@H](C)CO)C(=O)Cc2cc(NS(=O)(=O)c3ccc(Cl)cc3)ccc2O[C@@H]1CN(C)CC1CCCCC1 | n | 114 | n | n | n
N#C/C(N=Cc1cccs1)=C(\C#N)NCc1ccccc1Sc1ccc(Cl)cc1 | n | n | n | n | n
Cn1c(-c2nonc2NC(=O)c2ccccc2Br)nc2ccccc21 | n | n | n | x | x
CC(C)(C)C(=O)CC(Nc1ccccc1)c1ccc(Cl)cc1 (configuration not stated) | n | n | n | x | n
COc1ccc([N+](=O)[O-])cc1NC(=O)C(CC(C)C)N1C(=O)c2ccccc2C1=O (configuration not stated) | n | n | n | x | x
Cc1ccc(S(=O)(=O)Nc2ccc3c(c2)C(=O)N([C@H](C)CO)C[C@H](C)[C@@H](CN(C)Cc2ccc(Oc4ccccc4)cc2)O3)cc1 | n | n | n | x | n
COc1cc(S(=O)(=O)NC2CC(C)(C)NC(C)(C)C2)c(OC)cc1Br | x | n | n | x | x
CCN(CC)CCNc1ccc(CO)c2sc3ccccc3c(=O)c12 | x | 102 | n | u | n
O=C(CSc1nc2ccccc2nc1N1CCCC1)NCCc1ccc(Cl)cc1 | n | n | n | n | n
CCCSc1ccc2nc(NC(=O)OC)[nH]c2c1 | x | 118 | n | n | n
COc1ccc(S(=O)(=O)NCC2CCCO2)cc1-c1nnc2c3ccccc3c(C)nn12 (configuration not stated) | n | n | n | x | x
C[C@H]1CN([C@@H](C)CO)C(=O)c2cc(NC(=O)NC3CCCCC3)ccc2O[C@H]1CN(C)Cc1ccc2c(c1)OCO2 | n | 102 | n | n | n
